# Measured values as given in PubChem BioAssay (NCI).
# The panel holds about 83,000 compounds, 20% with a hit somewhere; the sample as a whole holds those more often.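 Interpretation: 100, growth as untreated; towards 0, rising growth inhibition; 0, no net growth; 0 to -100, cell death. Compounds scoring below 10 were considered active.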 A number with no mark means an inactive call. Activity calls are given as the source filed them.
# Columns and labels:
# Test in all cases: NCI-60 one-dose screen, 48 h (100 = growth as untreated, 0 = no growth, -100 = all killed)
# Details in all cases: 10 µM unless noted
# NCI-H23 lung = tested on: NCI-H23 lung
# NCI-H226 lung = tested on: NCI-H226 lung
# NCI-H322M lung = tested on: NCI-H322M lung
# HOP-62 NSCLC = tested on: HOP-62 NSCLC
# NCI-H460 lung = tested on: NCI-H460 lung
# HOP-92 NSCLC = tested on: HOP-92 NSCLC
# NCI-H522 lung = tested on: NCI-H522 lung
# A549/ATCC NSCLC = tested on: A549/ATCC NSCLC
# 786-0 renal = tested on: 786-0 renal
# COLO 205 colon = tested on: COLO 205 colon
# DU-145 prostate = tested on: DU-145 prostate
# K-562 leukemia = tested on: K-562 leukemia
# MALME-3M melanoma = tested on: MALME-3M melanoma
# MDA-MB-231 breast = tested on: MDA-MB-231 breast
# RXF 393 renal = tested on: RXF 393 renal
# SF-268 CNS = tested on: SF-268 CNS
# SF-295 CNS = tested on: SF-295 CNS
# SF-539 CNS = tested on: SF-539 CNS
# UACC-257 melanoma = tested on: UACC-257 melanoma
# M14 melanoma = tested on: M14 melanoma
SMILES,growth (NCI-H23 lung),growth (NCI-H226 lung),growth (NCI-H322M lung) [%],growth (HOP-62 NSCLC),growth (NCI-H460 lung),growth (HOP-92 NSCLC),growth (NCI-H522 lung),growth (A549/ATCC NSCLC),growth (786-0 renal),growth (COLO 205 colon),growth (DU-145 prostate),growth (K-562 leukemia),growth (MALME-3M melanoma),growth (MDA-MB-231 breast),growth (RXF 393 renal),growth (SF-268 CNS) [%],growth (SF-295 CNS),growth (SF-539 CNS),growth (UACC-257 melanoma),growth (M14 melanoma)
COc1cc(N2C(=O)[C@H](Cl)C2c2ccc(SC)cc2)cc(OC)c1OC (stereo not given in full),16.7%,53.8%,42.9,23.1%,5.39% (active),-0.311% (active),-7.37% (active),11.1%,-0.223% (active),-45.6% (active),7.66% (active),4.94% (active),78.4%,29.3%,-16.1% (active),28.9,-7.12% (active),8.03% (active),27.3%,-2.68% (active)
CC(=O)N1N=C(c2ccc(Nc3nc(Nc4ccc(F)cc4)nc(Nc4ccc(F)cc4)n3)cc2)CC1c1ccc(N(C)C)cc1 (stereo not given),52.2%,74.6%,84,54.5%,54.3%,35.3%,46%,39.3%,58.5%,46.6%,78.2%,16.8%,42.1%,70%,9.66% (active),74.4,18.2%,65.5%,74.2%,40.2%
C=C(C)[C@@H]1CC[C@]2(C(=O)N3CCNCC3)CC[C@]3(C)[C@H](CC[C@@H]4[C@@](C)(CCC(=O)N5CCNCC5)[C@H](C(=C)C)CC[C@]43C)[C@@H]12,93.2%,92.7%,102,92.9%,8.8% (active),95.5%,71.4%,75.2%,80.2%,77.9%,79.1%,3.02% (active),98.9%,71.2%,82.2%,98.4,101%,79.4%,95.5%,85.8%
CC(C)c1ccc2c(c1)CC[C@H]1[C@](C)(C(=O)OCC#CCN3CCCC3)CCC[C@]21C,61.3%,81.8%,93.8,94.1%,96.9%,65.2%,85.8%,75%,84.1%,44.7%,89.3%,39.8%,70.8%,100%,74%,89.1,97.5%,77.8%,82.4%,82.4%
Cc1c(C(C)(C)O)cn2ncnc(Oc3ccc(NC(=O)Nc4ccc(Cl)c(C(F)(F)F)c4)c(F)c3)c12,30.6%,62.6%,92.1,101%,25.9%,36.4%,39.9%,41.2%,64.8%,72.8%,80.6%,25.4%,91.4%,73.3%,72.4%,63.6,36.4%,41%,80%,55.1%
CC(C)(C)CC(C)(C)Nc1c(-c2c(O)c3ccccc3oc2=O)nc2sc3ccccc3n12,44.1%,56.7%,42.5,23.1%,16.6%,10.8%,32.8%,30.9%,35.6%,28.7%,53.7%,11.8%,50.7%,61.9%,65.9%,48,3.5% (active),44%,38.1%,41.7%
Cn1c(=O)[nH]c(=O)c2nc3c(nc21)-c1ccccc1C3=O,95.6%,92.2%,102,94.3%,102%,100%,96.4%,106%,101%,114%,104%,99%,102%,101%,99.3%,99.3,97.7%,95.8%,102%,99.4%
C=C1CC[C@@H]2C(C)(C)[C@H](O)CC[C@@]2(C)[C@@H]1COc1ccc2ccc(=O)oc2c1,40.7%,28.5%,92.4,45.9%,90.5%,72.4%,32.8%,51.5%,93%,68.7%,56.9%,41.9%,74.3%,84%,101%,68.3,48%,88.4%,69.4%,53.3%
Cc1cccc(NC(=O)N/C(N)=N/c2nc3ccccc3s2)c1,40.9%,53.7%,47.7,30.3%,17.6%,62.7%,16%,45.9%,38.6%,16.9%,34.6%,18.1%,50.7%,58.8%,26.3%,54.2,49.1%,-3.23% (active),55%,16.5%
Fc1cccc(CNc2c3ccccc3nc3ccccc23)c1,33.9%,50.6%,40.2,47.9%,12.7%,-4.06% (active),37.8%,29.3%,36.4%,17.3%,41.7%,15.7%,50.5%,30.6%,32.8%,62.1,25.2%,26.9%,58.1%,38.8%
Cn1cc(-c2csc(-c3cn(C)c4ccccc34)n2)c2cnccc21,83.2%,112%,66.6,42.1%,-46.2% (active),55.5%,16.7%,15.3%,-87.9% (active),-68% (active),29.2%,-39.2% (active),-92.4% (active),-17.7% (active),-40.7% (active),45.1,-73.1% (active),-87% (active),-58.2% (active),-82.6% (active)
Cc1ccc2nc(-c3ccc(C(=O)N/N=C/c4ccc([N+](=O)[O-])cc4)cc3)[nH]c2c1,101%,104%,104,108%,102%,91.9%,95.1%,106%,97.6%,108%,103%,101%,92.2%,97.3%,104%,101,111%,97.5%,108%,102%
Cc1ccc2cnc(N)c(C#Cc3cc(C(=O)Nc4ccc(CN5CCN(C)CC5)c(C(F)(F)F)c4)cnc3C)c2c1,-29.6% (active),7.1% (active),17.8,-35.9% (active),-83% (active),-32% (active),-10.2% (active),-85.5% (active),-82.8% (active),-41.2% (active),-95% (active),-43% (active),-74.7% (active),-70.5% (active),-91.2% (active),17.4,37.4%,-85.9% (active),31.9%,-90.3% (active)
COc1ccc(C/C(C)=C(\c2ccc(Cl)cc2)c2ccc(OCCCN(C)C)cc2)cc1,88.1%,108%,90.1,92.9%,56.6%,52.9%,89.1%,68.7%,76.1%,-66.7% (active),102%,-7.99% (active),80%,83.3%,72.4%,88.6,105%,84.7%,91.5%,48.7%
O=c1oc2c(cc1-c1ccccc1)c[n+]([O-])c1ccccc21,101%,93.5%,104,99.2%,98%,86.4%,98.9%,98%,90.3%,102%,103%,92.6%,97.7%,91.8%,94.6%,107,101%,101%,100%,103%
